Rab9 prom act – activates the Rab9 promoter. Potency, µM (series often up to 9.22 µM), inactives show at the highest dose activation, negative = inhibition, actives largely listed as activators. AID 485297. 2.8% of 320,000 active. Huh7 Rab9 promoter-luciferase reporter, luminescence, 24 h; further: % of control where 0% means no effect; nearly all actives have a fitted effect of over 60% in size
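Measured in stably transfected Huh7 cells bearing a Rab9 promoter–luciferase construct: 24 h compound treatment at 37 °C, followed by luminescence detection.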
ELG1 genotox – genotoxicity induction in ELG1-luciferase HEK293T cells; HEK293T ELG1-luciferase reporter, luminescence, 16 h; Potency, µM (top dose mostly 46 µM), for the others: top-dose activity change, positive = activation, actives largely listed as activators; 1.3% of 330,000 active; further: % of control where 0% means no effect; nearly all actives have a fitted effect of over 60% in size
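Screening used a luciferase reporter fused to human ELG1 in HEK293T cells. Luminescence was read on a CCD plate imager after 16 hr exposure and 30 min ONE-Glo incubation.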
NPC1 prom act – NPC1 promoter activation | Potency, µM (series often up to 9.22 µM), without a hit: top-dose activation, most hits filed as activators | AID 485313 | Huh7 NPC1 promoter luciferase reporter, 24 h | 2.4% of 320,000 active; further: % of control where 0% means no effect; nearly all actives have a fitted effect of over 60% in size
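Luminescence from an NPC1 promoter-driven luciferase reporter in stably transfected Huh7 cells was measured after 24 h compound treatment at 37 °C, followed by 10 min ambient incubation with luciferase detection reagent.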
SMN2 splice enh – SMN2 splice variant enhancement. HEK293 SMN2-luciferase splicing reporter, luminescence, 30-36 h. Potency, µM (top dose mostly 46.1 µM), for the others: at the top dose activity change, positive = activation, hits mostly activators. 2.8% of 210,000 active. AID 1458; further: % of control where 0% means no effect; nearly all actives have a fitted effect of over 55% in size
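HEK293 cells carry an SMN2 […]–luciferase reporter in which exon 7 inclusion puts luciferase in frame. Cells were plated 10-12 h before compound addition, then incubated 30-36 h at 37C. ONE-Glo luminescence was read; sodium butyrate at 4.5 mM final served as control.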
FLuc modulator – inhibits or activates purified firefly luciferase, miR-21 counter-screen. AID 588342. purified FLuc, Km substrates, luminescence inhibition. P08659. 6.9% of 360,000 active. Potency, µM (top dose mostly 57.5 µM), without a hit: at the top dose activity change, negative = inhibition, actives largely listed as inhibitors;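 further: plate controls were vehicle for no effect and reference inhibitor for full effect; nearly all actives have a fitted effect of over 55% in size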
Target sequence (P08659 whole entry, looked up): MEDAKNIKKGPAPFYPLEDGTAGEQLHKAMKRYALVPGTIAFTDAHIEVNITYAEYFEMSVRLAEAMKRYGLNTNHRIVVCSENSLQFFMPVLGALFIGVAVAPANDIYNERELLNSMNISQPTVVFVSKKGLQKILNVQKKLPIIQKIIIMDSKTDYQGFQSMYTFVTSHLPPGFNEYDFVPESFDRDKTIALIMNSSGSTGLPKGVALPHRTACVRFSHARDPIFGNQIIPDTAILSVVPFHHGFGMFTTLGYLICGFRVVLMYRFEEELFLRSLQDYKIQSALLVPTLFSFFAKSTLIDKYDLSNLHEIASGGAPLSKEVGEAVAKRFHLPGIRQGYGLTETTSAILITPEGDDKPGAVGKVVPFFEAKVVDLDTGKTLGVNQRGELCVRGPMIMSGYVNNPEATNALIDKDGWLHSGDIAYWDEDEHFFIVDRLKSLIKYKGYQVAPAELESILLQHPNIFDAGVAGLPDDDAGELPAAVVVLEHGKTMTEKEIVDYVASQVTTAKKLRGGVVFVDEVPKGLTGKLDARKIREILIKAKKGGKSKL
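Purified P. pyralis luciferase (10nM final) with 10uM D-luciferin and 10uM ATP (Km levels) in 50mM Tris acetate pH 7.5, 10mM Mg acetate, 0.01% Tween-20, 0.05% BSA; qHTS 6-point titration, ~60 µM downward; luminescence read.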
KinaseGlo FLuc – counter-screen: inhibitors of Kinase-Glo firefly luciferase. Kinase-Glo luciferase, ATP luminescence, 8 min. 0.28% of 200,000 active. Potency, µM (highest dose often 38.3 µM), for the others: top-dose activity change, negative = inhibition, most hits filed as inhibitors; further: on the % scale 0 is the no-effect control and ±100 the full control effect; nearly all actives have a fitted effect of over 60% in size
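Luminescence was the read-out, taken after 8-minute incubation at ambient temperature. Luciferase turned over luciferin with 10 uM ATP in imidazole pH 7.2 buffer containing KCl, MgCl2, Tween 20 and BSA.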
Numbers without * were called inactive; u = inconclusive; x = no result shown; [ ] = another dose, or the depositor's remark. Most compounds without a hit are left out; they make up all but 7.3% or so of the library. The call rests on the fitted dose curve; in most records, active means well fitted curve in the direction sought with a large enough effect; inconclusive means small, poorly fitted or top-dose-only effect, or another doubt; inactive means no such curve, though single readings can be large; an effect the other way counts as inactive or inconclusive. Potency means the concentration at half of the fitted maximal effect.

SMILES	Rab9 prom act	ELG1 genotox	NPC1 prom act	SMN2 splice enh	FLuc modulator	KinaseGlo FLuc
COc1ccccc1N1C(=O)c2ccc(C(=O)Nc3ccc(C(=O)O)cc3)cc2C1=O	-3%	1%	-3%	x	27µM*	x
COc1cccc(-c2cn3c(n2)sc2cc(C(=O)NCCCc4ccccc4)ccc23)c1	x	x	x	x	-1%	x
CN(CCC1CCCCO1)C(=O)CCc1nnc(CCCCc2ccccc2)o1 (stereo not drawn)	0%	1%	-3%	8%	u	3%
COC(=O)c1ccc(COc2ccc3c(c2)CCC3)o1	u	u	u	x	17µM*	x
COc1cccc(-c2cc(C(=O)N3C(C)CCCC3C)no2)c1 (stereo not drawn)	3.2µM*	7.1µM*	5µM*	14µM*	11µM*	-5%
O=C(Nc1ccc(Cl)c(Cl)c1)Nc1ccccn1	4.5µM*	u	3.2µM*	x	u	x
Oc1cccc(-c2nc3ccc4ccccc4c3c3c2CCC3)c1	u	18%	u	u	6µM*	-3%
CC/C=C/C(=O)N1CC2(CC(c3cccc(NC(=O)COc4ccc(Cl)cc4)c3)=NO2)C[C@H]1C(N)=O (stereo partly drawn)	0%	-11%	5%	x	12µM*	x
CCc1ccccc1NC(=O)c1ccc(-c2csc(C)n2)cc1	u	u	3.5µM*	x	u	x
CS(=O)(=O)n1nc(-c2ccco2)nc1NCc1ccccc1Cl	x	x	x	23%	-7%	x
O=C(OCC#CCSc1nnc(-c2ccc(Br)cc2)o1)c1cccs1	-2%	8%	-5%	-45%	u	12%
CCN(CC)c1ccc2cc(-c3nc(-c4cccs4)no3)c(=O)oc2c1	x	x	x	x	3.8µM*	x
CCOC(=O)c1cc(-c2ccccc2)n(-c2cccc(C(=O)Nc3cccc(SC)c3)c2)c1C	x	x	x	x	2%	x
COc1ccc(Cl)cc1-c1nc(-c2ccc(NC(=O)c3cccs3)cc2)no1	u	14%	14%	3%	15µM*	-5%
COc1ccc(NC(=O)CCn2cnnn2)cc1	x	x	x	x	2%	x
CCCCNC(=O)c1cccc(NC(=O)C(=O)c2ccccc2NC(C)=O)c1	-4%	0%	1%	-8%	-3%	4%
COc1cccc(/C=N/NC(=O)C(=O)N2CCCC2)c1OC	3%	0%	-1%	0%	-12%	-1%
c1cncc(-c2nc3c(ccc4ccccc43)[nH]2)c1	u	7%	u	8%	11µM*	-1%
O=C(CSc1nnc(-c2ccccc2O)o1)N1CCCCC1	26%	u	24%	x	11µM*	x
CS(=O)(=O)N1CCc2cc(-c3csc(NC(=O)Cc4cccs4)n3)ccc21	-18%	-22%	-20%	x	u	2%
COc1ccc(/C=N/NC(=O)c2ccc3c(c2)OCO3)cc1	26%	10%	27%	x	5.4µM*	x
CCOC(=O)c1c(S(=O)(=O)N2CCC(C(=O)N3CCN(c4cc(C)ccc4C)CC3)CC2)c(C)n(C)c1C	x	x	x	x	-8%	x
O=C(c1cc(-c2ccc(F)cc2)nc2ccccc12)N1CCN(C2CCS(=O)(=O)C2)CC1 (stereo not drawn)	19%	0%	9%	x	9.5µM*	x
COc1ccc(Br)c(C(=O)OCc2cc(=O)oc3cc(C)ccc23)c1	-2%	14%	-1%	x	u	x
CCCCc1nnc(NC(=O)c2oc3ccc(OC)cc3c2C)s1	16%	9%	21%	x	-25%	x
SMILES	Rab9 prom act	ELG1 genotox	NPC1 prom act	SMN2 splice enh	FLuc modulator	KinaseGlo FLuc
Cc1cccc(-c2nc3ccccc3c(=O)[nH]2)c1	3.2µM*	u	2.8µM*	x	11µM*	x
COc1ccc(NC(=O)Cn2c(SCc3ccc(F)cc3)nc3cccnc32)cc1OC	x	x	x	x	2.7µM*	x
O=C(c1cnccn1)N1CCC[C@@]2(CCN(Cc3cc(C(F)(F)F)cc(C(F)(F)F)c3)C2)C1	x	x	x	1%	x	-3%
Cc1ccc2nc(-c3ccsc3)c(Nc3ccccc3C)n2c1	x	x	x	20%	4%	x
CCN(CC)c1ccc(/C=N/NC(=O)Cc2ccc(OC)c(OC)c2)cc1	-13%	1%	0%	x	u	x
O=C(O)CCC(=O)Nc1nc2ccccc2s1	-4%	0%	-5%	-10%	-13%	15%
COc1ccc(NC(=O)c2ccc(C)cc2Cl)c([N+](=O)[O-])c1	u	u	u	12%	6µM*	-7%
O=C(/C=C/c1ccc[nH]1)c1ccc(F)cc1	1%	u	6%	u	12µM*	-18%
CC[n+]1c(/C=C/C=C2/N(C)c3ccccc3C2(C)C)sc2ccccc21	-44%[46.1 µM]	x	-31%[46.1 µM]	x	x	x
Cc1nc2nc[nH]n2c(=O)c1NS(=O)(=O)c1ccc(Br)cc1	x	x	x	0%	u	x
Cc1cccc(C(c2sc3nc(-c4ccco4)nn3c2O)N2CCOCC2)c1 (stereo not drawn)	x	x	x	x	-4%	x
Cc1ccc(Nc2nnc(SCC3CCCCO3)s2)cc1 (stereo not drawn)	u	14%	24%	u	u	1%
COc1cc(NC(=O)c2cccs2)cc(OC)c1	u	10%	24%	15%	u	-3%
COc1ccc(Nc2ncnc3c2c(C)c(C)n3CCO)cc1	1.6µM*	8.2µM*	1µM*	x	5.4µM*	x
O=C(N/N=C/c1ccc(-c2ccc(Br)cc2)o1)c1ccc2c(c1)OCO2	u	10%	1%	-13%	-3%	0%
CCc1nnc(NS(=O)(=O)c2ccc(N/C=C\C(=O)c3ccc(F)cc3)cc2)s1	-3%	0%	3%	-1%	19µM*	0%
CC1CCCCN1Cc1c(O)ccc2c(=O)c(-c3nc4ccccc4s3)c(N)oc12 (stereo not drawn)	-7%	2%	2%	14%	12µM*	-7%
CCOc1ccccc1C(=O)N[C@H](C(=O)OCc1cc(=O)oc2cc(C)ccc12)C(C)C	-5%	-1%	1%	1%	u	4%
CCNS(=O)(=O)c1ccc2nc(NC(=O)c3cccnc3)sc2c1	u	8%	24%	10%	21µM*	-10%
NC(=O)c1sc2nc3c(cc2c1N)CCCCCC3	u	-1%	2.5µM*	x	19µM*	x
CCOc1ccc2nc(N3CCC(C(=O)Nc4nnc(CC)s4)CC3)sc2c1	4µM*	12µM*	1.1µM*	2.2µM*	u	-3%
Cc1nc(C)c(C(=O)N/N=C/c2cn(C)c3ccccc23)s1	8%	1%	-3%	-4%	17µM*	-3%
Cc1ccc(C(=O)/C=C/Nc2ccc3c(c2)OCO3)cc1	0.71µM*	u	0.71µM*	u	0.27µM*	-9%
Cc1nn(-c2nc3ccccc3s2)c(C)c1Oc1ccccc1O	3.2µM*	u	3.5µM*	u	2.4µM*	-1%

High-throughput results as filed in PubChem BioAssay.
